Source: PubChem (National Center for Advancing Translational Sciences (NCATS))
A selection: hits, their analogues and other compounds. The true share with any hit is near 6.6%.
MCF10A rerep: inducers of DNA re-replication in MCF 10A breast cells; MCF 10A DNA re-replication, Hoechst nuclear intensity, 48 h; Potency, µM (titrated, usually from 46.1 µM), inactives show top-dose activity, positive = re-replication, actives largely listed as activators; 350,000 tested, 2.9% active; note: % of control where 0% means no effect; nearly all actives have a fitted effect of over 50% in size
RGS4 inhibitor: human RGS4 inhibition; 390,000 tested, 0.039% active; P49798; AID 504845; Transcreener GDP fluorescence polarization, RGS4-accelerated GTP hydrolysis; Potency, µM (titrated, usually from 114 µM), inactives show at the top dose activity change, negative = inhibition, most hits filed as inhibitors; note: % is set by controls: 0 for no effect and ±100 for the full control effect; nearly all actives have a fitted effect of over 75% in size
Target sequence (P49798 whole entry, looked up): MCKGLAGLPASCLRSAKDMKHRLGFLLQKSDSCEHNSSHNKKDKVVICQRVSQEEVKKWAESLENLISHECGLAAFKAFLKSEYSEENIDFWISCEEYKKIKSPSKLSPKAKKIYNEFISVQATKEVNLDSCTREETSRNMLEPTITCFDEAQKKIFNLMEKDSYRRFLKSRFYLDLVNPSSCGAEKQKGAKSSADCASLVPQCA
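MLSMR compounds (23 nl, pin-transferred) preincubated 10 min at room temperature with a 500nM (2x) first reagent, then RGS4 at 900nM (2x) plus Transcreener GDP mix added; fluorescence polarization (620/688 nm) read before and after 90 min at 30 °C.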
SW480 rereplic: inducers of DNA re-replication in SW480 colon cancer cells | SW480 DNA re-replication, Hoechst DNA content imaging, 48 h | 340,000 tested, 1.8% active | Potency, µM (highest dose often 46.1 µM), for inactives: at the highest dose re-replication activation, most hits filed as activators; note: % of control where 0% means no effect; nearly all actives have a fitted effect of over 55% in size
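Treated cells incubate 48 hr (37 C, 5% CO2), are stained 40 min with Hoechst, and nuclear fluorescence is enumerated; a rise in nuclei with high DNA signal marks re-replication.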
KB-3-1 cytotox: KB-3-1 parental cell cytotoxicity. KB-3-1 viability, CellTiter-Glo ATP luminescence, 72 h. Potency, µM (series often up to 46.1 µM), usual class: cytotoxic. 400,000 tested, 1.4% active; note: % is set by controls: 0 for no effect and ±100 for the full control effect; nearly all actives have a fitted effect of over 60% in size
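Cells are dispensed, compounds pinned in, plates held at 37 °C for 72 h, then CellTiter-Glo is added and luminescence read after 10 minutes. Cell line: parental KB-3-1 in phenol-red-free DMEM, 10% FBS.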
KB-V1 cytotox: kills drug-selected multidrug resistant KB-V1 cells; KB-V1 MDR cells viability, CellTiter-Glo, 72 h; Potency, µM (titrated, usually from 46.1 µM), usual class: cytotoxic; 400,000 tested, 3.4% active; AID 1347076; note: % is set by controls: 0 for no effect and ±100 for the full control effect; nearly all actives have a fitted effect of over 60% in size
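Luminescent ATP read-out (CellTiter-Glo, 10 min) measures survival of drug-selected KB-V1 MDR cells after 72 h, 37 degrees C compound exposure. Medium: phenol-red-free DMEM, 10% FBS. Values from fitted concentration-response curves.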
TSG101-PTAP inh: blocks PTAP/TSG101 interaction to inhibit HIV-1 budding; AID 493005; 340,000 tested, under 10 active; Potency, µM (doses to about 115 µM), without a hit: at the highest dose activity change, negative = inhibition, actives largely listed as inhibitors; Fluorescence polarization, FITC-PTAP peptide / Tsg101 binding; Q99816; active = well fitted inhibition curve with a large enough effect in the main read-out, with a control signal flat, not every such curve was filed as active; inconclusive = small, poorly fitted or top-dose-only effect, or effect the other way, or a change in a side signal; inactive = no such curve, though single readings can be large or run the other way; note: % of control where 0% means no effect
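Steps: Tsg101 binding domain dispensed (10 uM final), compounds pinned in DMSO, FITC-labeled PTAP-motif peptide added (50 nM final); after 20 min binding at room temperature, polarization measured.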
An asterisk follows results filed as active; i = inactive; ? = inconclusive; nt = not tested or not shown; [ ] = remark or other dose. Unless noted, calls come from the whole dose curve; as a rule, active = well fitted curve in the direction sought with a large enough effect; inconclusive = small, poorly fitted or top-dose-only effect, or another doubt; inactive = no such curve, though single readings can be large; an effect the other way counts as inactive or inconclusive. Potency is the fitted concentration of half-maximal effect.

SMILES	MCF10A rerep	RGS4 inhibitor	SW480 rereplic	KB-3-1 cytotox	KB-V1 cytotox	TSG101-PTAP inh
Cc1cc(C(=O)CCl)c(C)n1-c1c(C)n(C)n(-c2ccccc2)c1=O	5.2µM*	26%	21µM*	?	?	-4%
O=C(CCNS(=O)(=O)c1cccs1)N1CCN(c2cccc(C(F)(F)F)c2)CC1	4%	14%	-2%	i	16µM*	-4%
O=C(Nc1ccc(F)c(Cl)c1)Nc1c[nH]c(=O)[nH]c1=O	nt	-26%	nt	i	i	nt
C[C@@H]1C(c2ccccc2)=NN(c2ccccc2)[C@H]1C(=O)N1CCOC1=O	9%	6%	?	i	i	-4%
COc1ccc(CC(=O)Nc2nn(C)c3nc4c(C)cccc4cc23)cc1	3.3µM*	-3%	?	i	i	-1%
CCc1cc2c(=O)c(-c3cscn3)coc2c(CN(C)C)c1O	10µM*	-20%	?	i	i	1%
CCOC(=O)C1CCCN(C(=O)C2CCN(S(=O)(=O)c3c(C)noc3/C=C/c3ccc(C)cc3)CC2)C1 (configuration not stated)	nt	-6%	nt	i	i	nt
CCN(Cc1ccccc1)C(=O)c1nc(-c2cccc(F)c2)n2c1CCCCC2	nt	10%	nt	i	i	nt
Cc1cccc(C2C=C(c3ccc(C)c(C)c3)Nc3nnnn32)c1 (configuration not stated)	nt	-6%	nt	21µM*	?	nt
CCc1ccc(CNC(=O)C2Cc3cc(S(=O)(=O)N4CCCCCC4)ccc3N2C(C)=O)cc1 (configuration not stated)	nt	3%	nt	i	i	nt
CC1=C(C(=O)Nc2ccccc2)C(c2ccc(O)cc2)n2nc(-c3ccc(Cl)cc3)nc2N1 (configuration not stated)	nt	9%	nt	i	i	nt
Cc1ccc(-c2cc(NC(=O)COc3c(C)cc(C)cc3C)on2)cc1	nt	-7%	nt	i	?	nt
CNC[C@@H](C)NC[C@@H](Cc1ccccc1)NCCc1ccccc1	-35%	14%	0.37µM*	?	i	0%
O=C(Cn1ncc(Cl)c(Cl)c1=O)Nc1ccc2c(c1)OCO2	0.73µM*	-10%	-2%	?	?	-7%
O=C(NCc1nnc(SCc2ccc(F)cc2)n1-c1ccc(F)cc1)C12CC3CC(CC(C3)C1)C2	9%	-6%	0%	23µM*	?	-2%
Cc1cccc(CNC(=O)Cn2c(-c3cccs3)cc3ccccc32)c1	nt	-21%	nt	i	i	nt
CNC(=O)/C(C#N)=C/c1c(N2CCN(C)CC2)nc2c(C)cccn2c1=O	-4%	25%	?	i	i	-1%
Nc1nc(NCCO)nc(NC2CCCCC2)c1[N+](=O)[O-]	26µM*	5%	?	i	i	-3%
Cc1ccccc1Cn1nnc2c1C(=O)c1ccccc1C2=O	23%	-43%	?	?	13µM*	-1%
COc1cc(C2=NOC(C(=O)N3CCCc4ccccc43)C2)cc(OC)c1OC (configuration not stated)	-2%	31%	-1%	i	i	-5%
O=c1[nH]c(=O)n(C2CCCCC2)c(O)c1C1=Nc2ccccc2SC(c2ccccc2)C1 (configuration not stated)	nt	11%	nt	i	i	nt
O=C(CN(Cc1ccccc1)C1=NCCS1)c1ccccc1	1%	-14%	2%	i	18µM*	0%
Cc1ccc(C(=O)Cc2ccccc2)o1	1%	-24%	1µM*	i	i	-1%
CC1=C(CC/C(C)=N/NC(N)=S)C(C)(C)CCC1	13µM*	-37%	11µM*	?	i	-8%
Cc1ccccc1-c1nc2c3c(-c4ccccc4)c(-c4ccccc4)oc3ncn2n1	nt	-38%	nt	nt	nt	nt
COc1cccc(NC(=O)CSc2nc3ccc(NC(=O)c4cccs4)cc3s2)c1	nt	-9%	nt	i	i	nt
Cc1c(Cl)cccc1NC(=O)CN1C(=O)c2ccccc2Sc2ncccc21	nt	20%	nt	i	i	nt
COc1cccc(C=C2SC(=S)NC2=O)c1	16µM*	-15%	1%	?	?	-4%
CCc1n[nH]c(=S)n1/N=C/c1c(C)nn(-c2ccccc2)c1Cl	-1%	-39%	3%	?	1.3µM*	-1%
